Autophagy mod = alters autophagy in cells; MEF GFP-LC3 puncta imaging; test concentration mostly 10 µM; calls only at 10 µM (by protocol); actives 0.98% (n = 190,000); AID 463193;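 active = percentage of spot-positive cells more than 3 SD above its plate mean, without a fluorescence outlier flag or 80% toxicity; inconclusive = no clear call, values can overlap the other calls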;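 also: spot-positive cell cutoff set from DMSO-treated cells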
Ins promoter up = MIN6 insulin promoter up-regulation; AID 1625; actives 0.3% (n = 190,000); z-score at 5 µM; MIN6 insulin promoter-GFP reporter, high-content imaging; hits give high values;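 active = z-score above 3 at 5 µM with at least 500 cells counted in the well; inconclusive = wells under 500 cells, flagged as cytotoxic or low count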
Lmaj promast = reduces viability of Leishmania major promastigotes; resazurin fluorescence viability; inhibition, % at 10 µM; actives 9% (n = 200,000); in the data active = inhibition above about 50%;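 also: promastigotes grown with compound for 44 hours at 28 °C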
HCT116 PTEN-null = suppresses growth of cells with PTEN deletion; HCT116 PTEN-null viability, CellTiter-Glo, 60 h; hits give low values; actives 1.2% (n = 140,000); viability, % at 10 µM;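 active = viability at or below a set limit, 4 SD under the median of all tested compounds, cut at about 3.7% in these data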;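 also: PTEN knockout HCT116 line with beta catenin targeted HCT116 as companion control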
INS promoter inh = TRM-6 insulin promoter activity inhibition; inhibition, % at 2 µM; TRM-6 cells (human fetal islet line), insulin promoter-eGFP reporter, imaging; reporter expression induced with tamoxifen; actives 0.9% (n = 130,000);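 active = inhibition above the mean plus 3 SD, with well images judged a real hit on visual review, cut at about 60% in these data, passing the limit was not always enough; inconclusive = inhibition over the cutoff but images rejected on review; inactive = inhibition not above the cutoff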
bCat KO growth = beta-catenin-lacking colon tumor cell growth suppression; HCT116 beta-catenin knockout viability, CellTiter-Glo, 60 h; hits give low values; viability, % at 10 µM; actives 1.5% (n = 140,000); AID 818;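 active = viability at or under a set limit, the compound median less 4 SD, cut at about 6% in these data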;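 also: 0% = Hyamine 1622 control at 20 µM and 100% = untreated cell control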
* = called active by the depositor; i = inactive; ? = inconclusive; · = not tested or not shown; + = active, no number. In the library only some 9.6% were active in any assay of this set; here they are far more common.

SMILES	Autophagy mod	Ins promoter up	Lmaj promast	HCT116 PTEN-null	INS promoter inh	bCat KO growth
COc1ccc(Nc2nc3c(C)cccn3c(=O)c2C=NCc2ccccc2)cc1	i	0.68	63.2*	·	0.0	·
N#C/C(=C\c1cccc(OC(=O)c2cccs2)c1)C(N)=O	i	0.02	-5.5	87.0	25.0	83.1
Clc1ccc(-n2nnnc2CN2CCOCC2)cc1Cl	i	-0.01	-1.8	95.9	20.0	91.3
CC1C/C(=N/NC(=O)c2ccc(CSc3nc4ccccc4[nH]3)cc2)CC(C)(C)C1 (stereo unspecified)	i	-0.03	39.4	97.5	-27.3	91.0
Cc1ccc(-n2nc3cc(C)c(NC(=S)NC(=O)/C=C/c4ccco4)cc3n2)cc1	i	-0.2	1.7	6.2	22.6	5.5*
O=C(Nc1ccc(F)c([N+](=O)[O-])c1)c1ccc2c(c1)OCCO2	i	-0.61	-0.7	·	-85.7	·
COCCNCCOc1ccccc1-c1ccccc1	i	-0.24	85.3*	85.9	-47.2	92.0
c1ccc2[nH]c(NN=C3CCCCCC3)nc2c1	i	0.66	74.7*	·	·	·
OC(CNC1CCCc2ccccc21)COc1c(Cl)cccc1Cl (stereo unspecified)	i	-0.35	93.3*	32.2	-35.1	22.9
CN(C)S(=O)(=O)c1cccc(NC(=O)c2cc(=O)[nH]c3ccccc23)c1	i	-0.26	4.4	·	-61.1	·
CCn1c(CCC(=O)Nc2cc(F)ccc2C)nc2cc(S(=O)(=O)N(C)C)ccc21	i	-0.3	3.0	96.9	-9.7	98.5
O=C(N/N=C(/CC(=O)c1cccs1)C(F)(F)F)c1ccc(O)cc1	i	-0.82	46.7	102.6	-81.5	100.8
COc1cc(/C=N/NC(=O)c2c(-c3ccccc3)noc2C)ccc1O	i	-0.09	0.5	105.3	20.0	91.1
Cc1cc2nc(-c3ccc(SCC(=O)N4CCc5ccccc54)nc3)[nH]c2cc1C	i	-0.44	86.5*	1.0*	·	0.8*
Cc1ccc(CN(Cc2ccco2)C(=S)NCC(=O)NCc2cccnc2)cc1	i	0.18	0.0	·	-8.3	·
O=C(c1ccc(Cl)cc1)C1CCCN(Cc2ccc(Oc3ncccn3)cc2)C1 (stereo unspecified)	i	-0.11	86.2*	·	·	·
Oc1ccc2ccccc2c1C1Nc2cccc3cccc(c23)N1	i	-0.05	9.0	72.5	8.6	72.0
COc1ccccc1NC(=O)CSc1ccc2nnc(-c3ccccn3)n2n1	·	-0.71	·	·	·	·
Fc1ccc(CNc2nc(-c3ccccc3)nc3ccccc23)cc1	i	0.03	69.2*	·	0.0	·
CSc1nc(N)nc(SCC(=O)Nc2cccc(F)c2)c1C#N	i	-0.64	9.3	40.6	31.2	45.8
O=C1CSC2(C(=O)N3CCCc4cccc2c43)N1c1cccc(C(F)(F)F)c1 (stereo unspecified)	i	·	13.3	78.0	-36.1	79.8
Cc1ccc(NC(=O)c2ccc3c(c2)OCCO3)cc1	i	1.34	-6.4	68.9	11.4	63.0
O=C1NCN(c2ccccc2)C12CCN(CCCC(c1ccc(F)cc1)c1ccc(F)cc1)CC2	+	-0.77	100.6*	·	-6.7	·
CCc1cc2c(Sc3nc4ccccc4s3)ncnc2s1	i	-1.85	17.7	3.7*	·	4.4*
CCOC(=O)c1cc(-c2ccc(C)o2)nn1CCC#N	i	0.08	-5.4	112.0	22.6	103.7
SMILES	Autophagy mod	Ins promoter up	Lmaj promast	HCT116 PTEN-null	INS promoter inh	bCat KO growth
O=C(N/N=C/c1ccc(N2CCCC2)c([N+](=O)[O-])c1)c1cccnc1	i	0.16	8.1	·	·	·
COc1ccc(S(=O)(=O)NC(Cc2cnc[nH]2)C(=O)O)cc1 (stereo unspecified)	i	0.97	51.1*	93.4	3.7	93.3
Cc1nc2cc(N3CCN(C)CC3)c(NC(=O)Cc3ccccc3)cc2c(=O)n1Cc1ccccc1	i	-1.83	89.2*	76.6	-66.7	83.0
COC(=O)c1cccc(/C=N/NC(N)=S)c1O	·	-2.05	·	·	·	·
COc1cccc(CNc2ccc(S(N)(=O)=O)cc2)c1OCc1ccccc1F	i	-0.62	65.3*	90.4	-7.9	87.5
O=C(O)/C=C\C(=O)Nc1ccc(N2CCN(c3ccc(F)cc3)CC2)cc1	i	0.08	-2.6	·	·	·
COc1ccc(/C=C/CN2CCCC(C(=O)c3ccc(OC)c(F)c3)C2)cc1 (stereo unspecified)	i	-0.94	81.8*	·	·	·
O=C(CNC(=O)c1ccccc1C(=O)O)c1ccccc1	i	-0.07	6.0	111.6	77.8*	95.2
CCC(C)(C)n1nnnc1CN(Cc1cccs1)Cc1cc2cc(OC)ccc2[nH]c1=O	·	-2.13	·	56.5	·	60.1
Cc1cc(C)cc(NC(=O)c2ccc(CNc3c(N4CCOCC4)c(=O)c3=O)cc2)c1	i	-0.35	-5.6	75.8	·	80.1
CC[n+]1c(/C=C/Nc2ccccc2)sc2ccccc21	i	?	98.8*	56.2	·	52.0
Cc1ccccc1-c1nnc(-c2ccccc2C)o1	i	-0.15	-4.3	77.2	31.2	79.6
Cc1ccc(C(=O)OCC(=O)NCc2cccs2)c(C)c1	+	0.32	7.6	·	·	·
COC(=O)Cn1c(=NC(=O)c2sc3ccccc3c2Cl)sc2cc(S(N)(=O)=O)ccc21	i	0.03	1.2	91.7	-16.0	87.1
O=S1(=O)CCC(NC(=S)SCCOc2ccccc2)C1 (stereo unspecified)	i	0.08	92.2*	·	·	·
Cc1ccc(S(=O)(=O)N2CN(Cc3ccco3)c3nc4ccccc4nc32)cc1C	i	-0.4	10.4	80.9	-17.1	79.4
O=C(c1cc2ccccc2oc1=O)N1CCN(c2ccc(N3CCOCC3)nn2)CC1	·	-0.52	-6.0	86.9	·	83.0
Cc1ccc(C(=O)C[n+]2cc(-c3ccc(C)cc3)n3c2CCCCC3)cc1	i	?	100.5*	4.7	·	3.5*
Cc1snc(SCC(=O)c2ccc(Cl)cc2)c1C#N	i	-0.03	99.4*	81.8	4.3	74.1
CNC(=O)c1[nH]cnc1C(=O)Nc1ccccc1C	i	·	4.1	85.2	52.6	89.8
Nc1ncnc(Oc2cccc3cccnc23)c1[N+](=O)[O-]	i	-0.31	96.3*	·	·	·
Cc1cc(C)c2c3c(sc2n1)C1(CCSCC1)C(C#N)=C(N)O3	i	-0.12	100.3*	80.1	16.7	77.3
c1ccc(CN2CCN(c3nc(NCc4ccco4)c4ccccc4n3)CC2)cc1	i	-3.17	100.0*	6.5	-26.7	7.5
Fc1cccc(CN2CCN(Cc3nc(-c4cnccn4)no3)CC2)c1	i	-0.11	-2.1	·	·	·

Screens from PubChem.
